“And” between values parts separate entries of the source, which are not always exact repeats. Identical values can stand only once. Among all 350,000 compounds or so, about 1,200 (0.34%) were called active. Another 3% or so got no clear call; they are omitted. Calls follow the shape of the dose curve; as a rule, active = well fitted inhibition curve with a large enough effect; inconclusive = small, poorly fitted or top-dose-only effect; inactive = no such curve, though single readings can be large or run the other way. Shown is part of a subset that was picked to be rich in actives. A structure can be active in one record and inactive in another.
target: DNA repair nuclease/redox regulator APEX1 (Homo sapiens) (UniProt P27695); test: qHTS Assay for Inhibitors of the Human Apurinic/apyrimidinic Endonuclease 1 (APE1); details: recombinant APE1, TAMRA/BHQ-2 abasic DNA cleavage fluorescence; series mostly up to 65.8 µM; activity change, negative = inhibition: at the top concentration; also: nearly all actives have a fitted effect of over 55% in size;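 as to activity change, negative = inhibition: plate controls were vehicle for no effect and reference inhibitor for full effect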
Sequence (P27695 whole entry, looked up): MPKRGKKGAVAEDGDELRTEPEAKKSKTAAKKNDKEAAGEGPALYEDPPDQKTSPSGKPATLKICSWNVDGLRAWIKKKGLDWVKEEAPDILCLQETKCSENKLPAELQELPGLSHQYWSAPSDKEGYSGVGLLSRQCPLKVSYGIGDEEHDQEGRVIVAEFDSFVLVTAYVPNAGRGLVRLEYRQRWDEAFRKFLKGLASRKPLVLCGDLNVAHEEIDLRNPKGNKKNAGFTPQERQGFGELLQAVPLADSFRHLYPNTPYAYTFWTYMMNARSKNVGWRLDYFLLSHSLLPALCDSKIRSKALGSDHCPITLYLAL
From the text: The apurinic/apyrimidinic endonuclease APE1 is the primary mammalian enzyme responsible for the removal of abasic (or AP) sites in DNA and functions centrally in the base excision DNA repair (BER) pathway. […] Thus, targeting APE1 could improve the efficacy of current treatment paradigms by promoting selective sensitization or protection of diseased and normal cells, respectively.
Inhibition of APE1 activity was screened by utilizing double-stranded short substrate containing tetrahydrofuran (THF) abasic site labeled with rhodamine-type fluorophore (TAMRA) at the 5'-end and with non-fluorescent Black Hole Quencher-2 (BHQ-2) at the opposing 3'-end. An increase in the fluorescence intensity due to incision of the abasic site by APE1 was used to measure the enzyme activity.
NIH Chemical Genomics Center [NCGC]
NIH Molecular Libraries Probe Centers Network [MLPCN]
Assay Provider: David M. Wilson, III, National Institute on Aging, NIH
Three uL of enzyme solution (0.75 nM APE1 final concentration) was dispensed to 1536-well Greiner black solid bottom plates. […] The plates were incubated for 15 min at room temperature, and then 1 uL of substrate solution (50 nM final concentration of TAMRA/BHQ-2) was added to start the reaction. The plates were immediately transferred into ViewLux High-throughput CCD imager (Perkin-Elmer) in order to measure the reaction progress in kinetic mode (three reads every 60 seconds) using 525 nm excitation and 598 nm emission fluorescence protocol. The fluorescence intensity difference between the third and the first time points was used to compute reaction progress. Results were normalized to buffer only columns and NSC13755 positive controls and negative control DMSO treated wells.
Potency is read from the fitted curve at half-maximal effect.

| Compound | Potency | activity change, negative = inhibition |
| --- | --- | --- |
| CC(C)(C)C(O)(CCc1ccc(Cl)cc1)Cn1cncn1 (stereo not given) |  | 1.98% (inactive) |
| C=CCOC(=O)c1ccccc1C(=O)OCC=C | inactive |  |
| CC(Cl)Cl |  | 23.6% (inactive) |
| Cc1cc(-c2n[nH]c(=S)n2-c2ccc(C)c(C)c2)no1 |  | 9.88% (inactive) |
| COc1ccc(N2C(=O)/C(=C/c3ccco3)C(=O)NC2=S)cc1 | 0.67 µM (active) |  |
| CC(=O)c1ccc(-c2ccc(Cn3c(C)nc4cc(N)c(C)nc43)cc2)cc1 |  | 7.33% (inactive) |
| CN(C)C1C(=O)C(C(N)=O)=C(O)[C@@]2(O)C(=O)C3=C(O)c4c(O)cccc4[C@@](C)(O)C3C[C@@H]12 (stereo not given in full) |  | -13.5% (inactive) |
| N#Cc1cc(Br)c(O)c(Br)c1 |  | 2.28% (inactive) |
| CC(C)(c1ccccc1)c1ccc(O)cc1 |  | -2.65% (inactive) |
| N#CC(C#N)=Cc1cc(O)c(O)c([N+](=O)[O-])c1 | 5.62 µM (active) |  |
| C[C@]12CC[C@@H]3C(=CCc4cc(O)ccc43)[C@@H]1CCC2=O |  | 3.5% [at 21 µM] (inactive) |
| CC(CCn1cccn1)NC(=O)CCc1nnc(CCc2ccccc2)o1 (stereo not given) |  | 15.7% (inactive) |
| CCc1ccc(C2C(C#N)=C(N)Oc3n[nH]c(CC(=O)OC)c32)cc1 (stereo not given) |  | 16.6% (inactive) |
| CC[N+](C)(CC)CCC[n+]1c(-c2ccccc2)c2cc(N)ccc2c2ccc(N)cc21 | 2.12 µM (active) |  |
| Clc1ccccc1 |  | 0.279% (inactive) |
| CCCCC#N |  | 9.97% (inactive) |
| CCC12CCN(CCc3ccccc3)CC1Oc1c(O)cccc12 (stereo not given) |  | 15% (inactive) |
| CCOc1cc(N2CCOCC2)c(OCC)cc1NC(=O)C1=NN(c2cccc(C)c2)C(=O)CC1 |  | 16.6% (inactive) |

| Compound | Potency | activity change, negative = inhibition |
| --- | --- | --- |
| Cc1nc(SCC(=O)NC2CCCC2)[nH]c(=O)c1C |  | 63.8% [at 12.4 µM] (inactive) |
| Cc1ccnc(-n2c(C)cc(/C=C3\C(=O)NC(=S)N(C)C3=O)c2C)c1 |  | 0.699% (inactive) |
| C[C@H]1C/C=C/[C@@H]2[C@@H]3O[C@]3(C)[C@@H](C)[C@H]3[C@H](Cc4ccccc4)NC(=O)[C@]32OC(=O)O/C=C/[C@](C)(O)C1=O |  | 13.1% (inactive) |
| CC(C)CC(C)Nc1ccc(Nc2ccccc2)cc1 (stereo not given) |  | 1.5% (inactive) |
| O=C(OCC1O[C@@H](OC(=O)c2cc(O)c(O)c(O)c2)[C@@H](OC(=O)c2cc(O)c(O)c(O)c2)[C@@H](OC(=O)c2cc(O)c(O)c(O)c2)[C@@H]1OC(=O)c1cc(O)c(O)c(O)c1)c1cc(O)c(O)c(O)c1 (stereo not given in full) | 0.0112 µM (active) |  |
| CC(=O)[O][Sn]([c]1ccccc1)([c]1ccccc1)[c]1ccccc1 |  | -9.07% (inactive) |
| CC(C)COC(=O)n1c(=O)oc2ccc(S(=O)(=O)N3CCCCC3)cc21 |  | 14.5% (inactive) |
| CC(C)Nc1nc(Cl)nc(NC(C)C)n1 | inactive and 22.4 µM (active) |  |
| Cc1c(C(=O)O)cccc1-n1c(C)cc(/C=C2\C(=O)NC(=O)N(c3ccc4c(c3)OCO4)C2=O)c1C | 14.1 µM (active) |  |
| C=CC#N |  | 3.46% (inactive) |
| N#CCCCl | inactive |  |
| O=c1cc(-c2ccc(O)cc2)oc2c([C@@H]3O[C@H](CO)[C@@H](O)[C@H](O)[C@H]3O)c(O)cc(O)c12 | 8.91 µM (active) |  |
| CCN(CC)c1nc(C)cc(OP(=S)(OC)OC)n1 |  | -3.65% (inactive) |
| ClCCBr |  | 5.56% (inactive) |
| CCCCCCCCCCCCN=C(N)N |  | -1.22% (inactive) |
| ClC(Cl)=C(Cl)C(Cl)=C(Cl)Cl |  | -1.33% (inactive) |
| NCCCCC(N)C(=O)O (stereo not given) |  | 13.8% (inactive) |

— PubChem BioAssay AID2517 (National Center for Advancing Translational Sciences (NCATS), 2010)
